Data taken from PubChem BioAssay (NCATS).
Where “and” joins values, the source holds several entries; their conditions need not be identical. Equal values may be shown once. Results filed as inconclusive are left out. Calls of active or inactive are those of the source. Unless noted, calls come from the whole dose curve; as a rule, active = well fitted curve in the direction sought with a large enough effect; inconclusive = small, poorly fitted or top-dose-only effect, or another doubt; inactive = no such curve, though single readings can be large; an effect the other way counts as inactive or inconclusive.

Columns and labels:
[1] = biological target: Cellular tumor antigen p53 (Homo sapiens) (UniProt P04637); experiment: Primary qHTS for small molecule compounds that upregulate eGFP-tagged delta133p53alpha (in N-terminal) cells. (AID 2060322); conditions: NCI-H358 eGFP-delta133p53alpha fluorescence, 24 h; activation: hits give high values;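 note: cells pre-induced with doxycycline then dosed without doxycycline; 0% = DMSO vehicle and 100% = reference activator; nearly all actives have a fitted effect of over 75% in size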
Chain of Cellular tumor antigen p53 (Homo sapiens) (P04637 whole entry, looked up): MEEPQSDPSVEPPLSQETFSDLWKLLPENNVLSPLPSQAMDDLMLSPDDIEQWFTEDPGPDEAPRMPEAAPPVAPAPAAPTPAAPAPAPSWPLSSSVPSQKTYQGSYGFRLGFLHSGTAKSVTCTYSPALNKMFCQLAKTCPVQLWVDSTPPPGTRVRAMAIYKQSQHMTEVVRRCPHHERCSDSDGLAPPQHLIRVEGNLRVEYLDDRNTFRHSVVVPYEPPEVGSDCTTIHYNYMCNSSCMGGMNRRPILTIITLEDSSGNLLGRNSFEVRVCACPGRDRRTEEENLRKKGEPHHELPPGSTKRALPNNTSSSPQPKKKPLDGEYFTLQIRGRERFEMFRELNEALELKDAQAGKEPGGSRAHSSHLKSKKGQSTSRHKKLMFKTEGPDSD
In short: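 NCI-H358 cells pre-induced 24 h with 10 ng/ml doxycycline for eGFP-delta133p53alpha, plated dox-free and exposed 24 h at 37C to titrated compounds. Fixed, Hoechst-stained; gated GFP peak intensity by laser scanning cytometry, normalized to DMSO (0%) and 57.5 uM 5-azacytidine (100%).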

[2] = biological target: Cellular tumor antigen p53 (Homo sapiens) (UniProt P04637); experiment: Primary qHTS for small molecule compounds that upregulate eGFP-tagged delta133p53alpha (in C-terminal) cells. (AID 2060324); conditions: NCI-H358 delta133p53alpha-eGFP (C-terminal tag), GFP fluorescence imaging, 24 h; series mostly up to 57.5 µM;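 note: 0% = DMSO wells and 100% = 57.5 µM 5-azacytidine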
In short: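 Readout: filtered GFP peak intensity of gated cells (laser scanning cytometer), normalized plate-wise to intraplate controls, DMSO wells = 0% activity. Cells: NCI-H358 D133p53a-eGFP, dox 100 ng/ml 24 h beforehand, then compound 24 h, 37 °C.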

[3] = biological target: Aldehyde dehydrogenase, mitochondrial (Homo sapiens) (UniProt P05091); experiment: qHTS for Inhibitors of the Aldehyde Dehydrogenase Family (ALDH2) Validation screens (AID 2061302; active = well fitted inhibition curve with a large enough effect; title and protocol of this record describe different tests;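 note: plate controls were DMSO vehicle for no effect and maximal DPI positive control response for full effect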); conditions: ALDH inhibition qHTS; series mostly up to 42.6 µM
[4] = biological target: Retinaldehyde dehydrogenase 3 (Homo sapiens) (UniProt P47895); experiment: qHTS for Inhibitors of the Aldehyde Dehydrogenase Family (ALDH1A3) Validation screen (AID 2061312); conditions: ALDH1A3 enzyme inhibition qHTS validation, fluorescence; series mostly up to 84.7 µM; note: % is set by controls: 0 for no effect and ±100 for the full control effect; nearly all actives have a fitted effect of over 45% in size

C=C1C[C@@]23CC[C@H]4[C@@](C)(CCC[C@@]4(C)C(=O)OC4OC(CO)C(O)C(O)C4O)[C@@H]2CC[C@]1(OC1OC(CO)C(O)C(O)C1OC1OC(CO)C(O)C(O)C1O)C3 (stereo not given in full)
inactive: activation [1] -5.25% | Potency [2] | Potency [3] | Potency [4]

CCCCCCCCCCCCCCCC(=O)OC(CC(=O)O)C[N+](C)(C)C (stereo not given)
inactive: activation [1] -11.1% | Potency [2] | Potency [3] | Potency [4]

N[C@H](C(=O)O)c1cc(O)cc(O)c1
inactive: activation [1] -2.9% | Potency [2] | Potency [3] | Potency [4]

CN(C)CC/C=C1\c2ccccc2COc2ccccc21
inactive: activation [1] -10.9% and -21.6% | Potency [2] | Potency [3] | Potency [4]

COc1cccc(OC)c1OCCNCC1COc2ccccc2O1 (stereo not given)
inactive: activation [1] 7.71% | Potency [2] | Potency [3] | Potency [4]

Nc1cc(Cl)c(NC2=NCCN2)c(Cl)c1
inactive: activation [1] -1.06% | Potency [2] | Potency [3] | Potency [4]

Cc1cccc(C)c1NC(=O)C(C)N (stereo not given)
inactive: activation [1] 10.9% and -14% | Potency [2] | Potency [3] | Potency [4]

Nc1ccn([C@H]2CC[C@@H](CO)O2)c(=O)n1
inactive: activation [1] 32.8% and -1.67% and -29% | Potency [2] | Potency [3] | Potency [4]

Fc1ccc(CN(C2=NCCN2)c2c(Cl)cccc2Cl)cc1
inactive: activation [1] -28.1% | Potency [2] | Potency [3] | Potency [4]

CCCN(CCC)CCc1cccc2c1CC(=O)N2
inactive: activation [1] 6.69% and 9.01% | Potency [2] | Potency [3] | Potency [4]
